High-throughput results (PubChem BioAssay)
Rows were chosen to be rich in hits. Some 1.1% of all compounds tested hit in one or more screens of this group.
VDR inhibitor = Inhibitors of the vitamin D receptor (VDR): qHTS | AID 504847, 2011 | Vitamin D3 receptor (Homo sapiens), P11473 | Potency, µM, for inactives: max response, negative = inhibition, most hits filed as inhibitors | 0.93% of 400,000 active | VDR-SRC2-3 peptide fluorescence polarization, 2 h
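VDR–SRC2-3 interaction, FP format. Cmpds 23 nl via pintool, brief spin, 2 h ambient incubation.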
Tb PFK inh = qHTS Assay to Find Inhibitors of T. brucei phosphofructokinase; 0.17% of 330,000 active; T. brucei PFK, ADP-Glo luminescence; ATP-dependent 6-phosphofructokinase (Trypanosoma brucei brucei), O15648; AID 485367, 2010; Potency, µM (top dose mostly 57.5 µM), for inactives: top-dose activity, negative = inhibition, actives largely listed as inhibitors;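 also: 0% = uninhibited 1x PFK enzyme wells and -100% = no-enzyme wells; nearly all actives have a fitted effect of over 60% in size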
Target sequence (O15648 whole entry, looked up): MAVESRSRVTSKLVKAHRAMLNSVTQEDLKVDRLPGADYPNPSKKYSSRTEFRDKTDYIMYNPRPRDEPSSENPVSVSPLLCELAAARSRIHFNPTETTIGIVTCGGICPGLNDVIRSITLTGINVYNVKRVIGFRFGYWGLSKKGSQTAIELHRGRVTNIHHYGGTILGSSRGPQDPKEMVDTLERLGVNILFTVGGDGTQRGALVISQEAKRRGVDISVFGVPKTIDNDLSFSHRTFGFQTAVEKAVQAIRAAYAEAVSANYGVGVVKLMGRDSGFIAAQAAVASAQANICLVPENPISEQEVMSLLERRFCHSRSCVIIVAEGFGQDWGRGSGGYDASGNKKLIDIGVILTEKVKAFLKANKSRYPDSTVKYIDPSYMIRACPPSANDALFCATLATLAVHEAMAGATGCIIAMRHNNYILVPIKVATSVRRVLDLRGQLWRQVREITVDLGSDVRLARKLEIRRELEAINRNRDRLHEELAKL
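1.25 nM PFK with 0.5 mM F6P and 0.1 mM ATP in 0.1 M TEA pH 8.0, 5 mM MgCl2, incubated 45 min at room temperature; ADP measured by ADP-Glo luminescence; compounds titrated up to 57 uM.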
Tb PGK inh = qHTS Assay to Find Inhibitors of Phosphoglycerate Kinase; Phosphoglycerate kinase, glycosomal (Trypanosoma brucei brucei), P07378; 0.043% of 380,000 active; AID 602233, 2012; PGK/GAPDH coupled, Kinase-Glo luminescence, 60 min; Potency, µM (highest dose often 57.5 µM), inactives show at the top dose activity change, negative = inhibition, usual class: inhibitors; also: nearly all actives have a fitted effect of over 60% in size
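Luminescent ATP detection (Kinase-Glo Plus) follows a 60-minute room-temperature incubation, with wells lacking PGK as controls. Buffer: 100 mM TEA (pH 7.6), 5 mM MgCl2, 0.01% Tween-20. Coupling enzyme GAPDH (100 nM final) supplies unstable 1,3-BPG in-well.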
Pin1 inhibitor = qHTS Assay to Find Inhibitors of Pin1; Peptidyl-prolyl cis-trans isomerase NIMA-interacting 1 (Homo sapiens), Q13526; Pin1 FP peptide displacement, HiFluor488, 10 min; Potency, µM (highest dose often 115 µM), for inactives: at the highest dose activity, negative = inhibition, usual class: inhibitors; 0.009% of 390,000 active; AID 504891, 2011; active = well fitted inhibition curve with a large enough effect in the polarisation, with a control signal flat, not every such curve was filed as active; inconclusive = small, poorly fitted or top-dose-only effect, or effect the other way, or a change in a side signal; inactive = no such curve, though single readings can be large or run the other way; the % refers to the polarisation
Target sequence (Q13526 whole entry, looked up): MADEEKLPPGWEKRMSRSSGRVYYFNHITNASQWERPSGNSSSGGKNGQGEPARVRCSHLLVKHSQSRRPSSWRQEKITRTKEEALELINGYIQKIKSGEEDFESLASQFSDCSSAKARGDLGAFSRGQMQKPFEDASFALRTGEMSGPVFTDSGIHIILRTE
GLS inh = qHTS for Inhibitors of Glutaminase (GLS) | 0.21% of 410,000 active | Glutaminase kidney isoform, mitochondrial (Homo sapiens), O94925 | GLS enzymatic activity, qHTS titration | Potency, µM (doses to about 45.5 µM), inactives show top-dose activity change, negative = inhibition, usual class: inhibitors
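Read-out is an Amplex red fluorescence increase coupled through glutamate oxidase and HRP, measured before and after 30 min room-temperature incubation. hKGA is in 45 mM KH2PO4 (pH 8.2) with 0.02% Tween-20; glutamine added as 1mM solution.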
An asterisk follows results filed as active; i = inactive; u = inconclusive; x = no result given; ! = a repeat was not active; [ ] = another dose, or the depositor's remark. Unless noted, calls follow the shape of the dose curve; as a rule, active = well fitted curve in the direction sought with a large enough effect; inconclusive = small, poorly fitted or top-dose-only effect, or another doubt; inactive = no such curve, though single readings can be large; an effect the other way counts as inactive or inconclusive. Unless noted, % is scaled to controls: 0 for no effect and ±100 for the full control effect; potency is read from the fitted curve at half-maximal effect.

SMILES	VDR inhibitor	Tb PFK inh	Tb PGK inh	Pin1 inhibitor	GLS inh
N#CC(C#N)=Cc1cc(O)c(O)c(O)c1	22.4µM*	x	x	x	58.2%
COc1cc(/C=C/C(=O)c2c(O)n(CCc3ccccc3)c(=O)[nH]c2=O)ccc1O	44.7µM*	-3.2%	-1.5%	u	9.2%
CCN(CC)c1ccccc1	-15.0%	5.1%	i	-21.4%	-4.1%
C=CCN1CC[C@]23c4c5ccc(O)c4O[C@@H]2/C(=N/N=C2\CC[C@@]4(O)C6Cc7ccc(O)c8c7[C@@]4(CCN6CC=C)[C@@H]2O8)CC[C@@]3(O)C1C5	0.8%	x	x	x	x
NCCc1cc(O)c(O)cc1O	89.1µM*	x	-21.2%	u	10µM*!
O=C(c1ccccc1)c1ccc(N=Nc2c(O)[nH]c(=O)[nH]c2=O)cc1	-3.8%	-0.1%	-0.7%	u	10µM*
COc1ccc(/C=C/C(=O)N2CC3C[C@@H](C2)Cn2c3cccc2=O)cc1OC	0.0%	x	x	x	x
COc1ccc(CC2NC[C@H](O)[C@H]2OC(C)=O)cc1 (stereo not given in full)	12.3%	x	x	x	x
c1cc(CN2CCC3(CCNCC3)CC2)ccn1	3.2%	x	x	x	x
c1ccc(N2CCCC3(CCNCC3)C2)nc1	50.1µM*	x	x	x	x
Cc1ccc(-n2nc(C)c3c2NC(=O)CSC3c2ccc(O)cc2)cc1Cl (stereo not given)	17.6%	x	x	1.6%	24.1%
CN1[C@@H](CC(=O)c2ccccc2)CCC[C@H]1C[C@H](O)c1ccccc1	1.6%	-0.3%	-5.8%	-7.7%	20.2%
CCOP(=S)(OCC)Oc1cc(C)oc(=O)c1	79.4µM*	-17.7%	-3.0%	5.6%	-9.3%
CCCC(C)c1nnc(NC(=O)CCS(=O)(=O)c2ccccc2)s1 (stereo not given)	25.1µM*	u	-4.4%	0.5%	-17.0%
Cc1ccc(CCNC(=O)C2CCCN(Cc3nc(-c4cccc(Cl)c4)oc3C)C2)cc1 (stereo not given)	89.1µM*	x	11.4%	-15.5%	-11.9%
Cc1ncc(CN2CCCC(C(=O)c3cccc(Cl)c3)C2)s1 (stereo not given)	-6.6%	2.0%	-7.2%	5.5%	-3.7%
O=C1NCN(c2ccccc2)C12CCN(C(CCc1ccccc1)c1nnnn1C1CCCCC1)CC2 (stereo not given)	x	x	x	x	-7.2%
O=c1c(-c2ccccc2)c(O)c2ccccc2n1-c1ccccc1	-5.1%	2.8%	-4.0%	-5.6%	87.2%
COc1ccc(NC(=O)CSc2oc(-c3cccs3)nc2S(=O)(=O)c2ccccc2)c(OC)c1	-6.2%	x	7.8%	34.1%	2.3%
Cc1cccc(-n2c(O)c(C=Nc3ccc(Br)cn3)c(=O)[nH]c2=O)c1	20µM*	-3.3%	i	14.3%	u
COC(=O)N1CCN(C(=O)Cc2ccc(Cl)c(Cl)c2)C(CN2CCCC2)C1 (stereo not given)	-15.2%	-20.4%	x	x	x
COP(=S)(OC)Oc1ccc([N+](=O)[O-])c(C)c1	22.4µM*	x	x	x	x
CC(C)[C@@]1(NC(=O)[C@@H]2C=C3c4cccc5[nH]cc(c45)C[C@H]3N(C)C2)O[C@@]2(O)[C@@H]3CCCN3C(=O)[C@H](Cc3ccccc3)N2C1=O	x	-0.8%	x	x	x
CCCN1CCc2cc(O)cc3c2C1Cc1ccc(O)c(O)c1-3 (stereo not given)	25.1µM*	x	x	x	x
O=C1NC(=O)N(Cc2ccc(F)cc2)C(=O)/C1=C\c1ccc(N2CCCC2)cc1	79.4µM*	-2.4%	-3.4%	u	1.2%
SMILES	VDR inhibitor	Tb PFK inh	Tb PGK inh	Pin1 inhibitor	GLS inh
CCOc1ccc2c(c1)c(C(C)=O)c(C)n2Cc1ccco1	-1.7%	-0.7%	-5.0%	4.1%	1.9%
CCN(CC)C(=O)N[C@@H]1C[C@H]2c3cccc4[nH]cc(c34)C[C@@H]2N(C)C1	2.6%	x	x	x	x
CCc1cccc(NC(=O)c2ccc(NC(=O)N3CCSc4ncccc43)cc2)c1	9.7%	x	i	u	3.7%
NC(=O)CSc1nc2cc(S(=O)(=O)N3CCOCC3)ccc2o1	u	3.5%	-6.8%	-4.0%	-7.8%
COc1ccc(C=C2C(=O)NC(=S)NC2=O)cc1OC	39.8µM*	x	-0.8%	-10.9%	u
Cn1c(O)c(/C=C2\N=c3ccccc3=C2CCNC(=S)NC2CC2)c(=O)n(C)c1=O	70.8µM*	-0.1%	5.0%	2.3%	-16.2%
CCOC(=O)Nc1ccc(NCc2ccc(F)cc2)nc1N	6.31µM*	-4.1%	-1.6%	u	1.9%
Cc1ccc(S(=O)(=O)N(C)C[C@H]2Oc3c(NC(=O)Nc4cccc5ccccc45)cccc3C(=O)N([C@@H](C)CO)C[C@@H]2C)cc1	1.5%	4.1%	-4.6%	15.4%	-1.6%
CCN(CC)c1ccc(/C=C/[N+](=O)[O-])cc1	17.8µM*	-10.3%	-4.5%	u	3.3%
O=C(O)c1cc(Oc2ccc([N+](=O)[O-])cc2)cc(Oc2ccc([N+](=O)[O-])cc2)c1	44.7µM*	x	x	x	x
CCOc1cc(OP(=S)(OC)OC)nc(CC)n1	22.4µM*	x	x	x	x
Nc1c(C(=O)NCc2ccco2)c2nc3ccccc3nc2n1Cc1ccccc1	-20.1%	7.9%	i	62.9%	-3.4%
CCN1C(=O)C(=C/C=C/c2ccco2)C(=O)N(CC)C1=S	84.6%	-2.7%	u	u	7.08µM*
CC(=O)Nc1ccc(OC(=O)N(C)c2ccccc2)cc1	-5.4%	-15.5%	-4.4%	-0.4%	9.7%
Cc1ccc(C(=O)c2cn(CC(=O)Nc3ccc(C(C)C)cc3)c3nc(C)ccc3c2=O)cc1	20.0%	x	-0.3%	30.4%	0.0%
O=C(O)COc1ccc(Cl)cc1Cl	-18.8%	x	i	-10.8%	0.1%
CCN1CCN(C(=O)COc2ccc(S(=O)(=O)N3CCOCC3)cc2C)CC1	-4.5%	4.8%	-9.8%	-7.6%	-3.2%
COc1ccccc1/C=C1\C(=O)NC(=S)N(c2ccccc2)C1=O	50.1µM*	-3.9%	-2.1%	2.9%	-11.0%
CCCCC1(C2CCCC2)Cc2cc(OCCCC(=O)O)c(Cl)c(Cl)c2C1=O (stereo not given)	39.8µM*	x	x	x	x
Cc1ccc2c(c1)[C@]13CCCC[C@@H]1[C@@H](C2)N(C)CC3	x	x	x	x	-2.2%
